From PubChem BioAssay (NCATS)
Where “and” joins values, the source holds several entries; their conditions need not be identical. Identical values can stand only once. Records with an inconclusive call do not appear. A call without a number means that no potency is given here. Calls of active or inactive are those of the source. The call rests on the fitted dose curve; in most records, active means well fitted inhibition curve with a large enough effect; inconclusive means small, poorly fitted or top-dose-only effect; inactive means no such curve, though single readings can be large or run the other way.

These compounds were tested against Furin (Homo sapiens) (UniProt P09958) (assay: Furin counterscreen qHTS for Zika virus inhibitors (AID 1347149; further: nearly all actives have a fitted effect of over 70% in size)). Details: furin enzymatic counterscreen, fluorogenic substrate; series mostly up to 57.5 µM.
Sequence of Furin (Homo sapiens) (P09958 whole entry, looked up): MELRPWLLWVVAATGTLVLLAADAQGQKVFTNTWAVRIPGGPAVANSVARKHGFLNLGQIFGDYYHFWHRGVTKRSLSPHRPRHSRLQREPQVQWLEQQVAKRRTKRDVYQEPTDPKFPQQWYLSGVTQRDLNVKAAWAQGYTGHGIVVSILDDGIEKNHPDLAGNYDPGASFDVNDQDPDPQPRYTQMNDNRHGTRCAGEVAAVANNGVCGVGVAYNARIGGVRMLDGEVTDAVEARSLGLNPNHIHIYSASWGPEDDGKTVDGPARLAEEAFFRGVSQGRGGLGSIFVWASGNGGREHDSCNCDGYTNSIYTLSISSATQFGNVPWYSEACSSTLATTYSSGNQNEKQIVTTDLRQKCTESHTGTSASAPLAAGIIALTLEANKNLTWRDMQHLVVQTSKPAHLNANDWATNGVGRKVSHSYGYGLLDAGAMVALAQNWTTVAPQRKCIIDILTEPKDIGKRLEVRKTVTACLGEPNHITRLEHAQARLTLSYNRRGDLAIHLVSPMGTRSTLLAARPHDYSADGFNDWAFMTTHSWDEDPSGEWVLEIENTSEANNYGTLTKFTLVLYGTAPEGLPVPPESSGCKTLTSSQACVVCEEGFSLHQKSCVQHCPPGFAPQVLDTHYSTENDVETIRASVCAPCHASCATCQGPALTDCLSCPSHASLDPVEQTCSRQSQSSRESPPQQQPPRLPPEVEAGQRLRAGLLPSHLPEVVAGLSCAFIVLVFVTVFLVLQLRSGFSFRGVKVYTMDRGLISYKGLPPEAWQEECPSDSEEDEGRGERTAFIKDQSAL
From the text: Avindra Nath, Ph.D., National Institute of Neurological Disorders and Stroke (NINDS), Bethesda, MD
Radhakrishnan Padmanabhan, Ph.D., Georgetown University (GU), Washington D.C.
Zika Virus causes congenital defects, including microcephaly and is associated with Guillain-Barre syndrome, eningoencephalitis and myelitis in infected adult. […] Using a target-based approach, we hope to establish a screening paradigm to uncover novel, cell-active NS2B-NS3 protease (Zika Virus) specific inhibitors from NCATS' collection of small molecules using qHTS.
Four assay panel was created to identify potential Zika Virus inhibitors. Namely, (1) GU unlinked NS2B-NS3 AMC tagged protease qHTS, (2) GU unlinked NS2B-NS3 Rhodamine tagged protease qHTS, (3) NINDS linked NS2B-NS3 AMC tagged protease qHTS, (4) NINDS linked NS2B-NS3 Rhodamine tagged protease qHTS. Active compounds were re-acquired and re-screened to confirm inhibition. Inhibitors were further screened against various confirmatory and counterscreens in dose response format.
Early Translation Branch (ETB)
National Center for Advancing Translational Sciences (NCATS), Rockville, MD
National Institute of Health (NIH), Bethesda, Maryland
1536-well Furin BOC-RVRR-AMC Protocol:
Human recombinant Furin Serine Protease was purchased from Peprotech (catalog #450-47; full length; Rocky Hill, NJ). Briefly, 3 microL of enzyme (final concentrations of 5 nM), in assay buffer (100 mM HEPES pH 7.0, 1 mM CaCl2 with 0.01% Triton X-100) were dispensed into a 1,536-well solid-bottom black plate (Greiner Bio One, Monroe, NC). Twenty-three nL of compounds (final concentration range 7.28 nM to 114 microM) or control Furin Inhibitor I (Dec-RVKR-CMK; final concentration range 0.248 nM to 8.12 microM) were transferred via Wako Pin-tool (Wako Automation, Richmond, VA). Samples were incubated (RT, protected from light) for 15 minutes followed by a 1 microL substrate addition of BOC-RVRR-AMC (final concentration of 2 microM; Km = ~15 muM90). Plates were then read immediately on a ViewLux High-throughput CCD imager (PerkinElmer, Waltham, MA) equipped with standard UV fluorescence optics (340(30) nm excitation, 450(20) nm emission), then incubated (37C, protected from light) for 15 or 30 minutes (~9% conversion). The change in fluorescence intensity over the 15-minute reaction period was normalized against no-inhibitor and no-enzyme controls and the resulting percent inhibition data were fitted to a 4-parameter Hill equation. Furin Inhibitor I was used as intraplate control.
Potency means the concentration at half of the fitted maximal effect.

| SMILES | Potency |
| --- | --- |
| O=C1Cc2cc(CCN3CCN(c4nsc5ccccc45)CC3)c(Cl)cc2N1 | 24.1 µM (active) |
| O=c1c(O)c(-c2ccc(O)c(O)c2)oc2cc(O)cc(O)c12 | inactive |
| CC1COc2c(N3CCN(C)CC3)c(F)cc3c(=O)c(C(=O)O)cn1c23 (configuration not stated) | 24.1 µM (active) and 27.1 µM (active) |
| C[C@H]1c2cccc(O)c2C(O)=C2C(=O)[C@]3(O)C(O)=C(C(N)=O)C(=O)[C@@H](N(C)C)[C@@H]3[C@@H](O)[C@@H]21 | inactive |
| CC(C)(C)C(=O)Oc1ccc(S(=O)(=O)Nc2ccccc2C(=O)NCC(=O)O)cc1 | inactive |
| Cc1ccccc1N1C(=O)c2cc(S(N)(=O)=O)c(Cl)cc2NC1C (configuration not stated) | 27 µM (active) |
| Cn1ccc2cc3c(cc21)CCN3C(=O)Nc1cccnc1 | 21.5 µM (active) |
| CN(Cc1cnc2nc(N)nc(N)c2n1)c1ccc(C(=O)N[C@@H](CCC(=O)O)C(=O)O)cc1 | 19.1 µM (active) |
| O=C(c1ccc(F)cc1)C1CCN(CCn2c(=O)[nH]c3ccccc3c2=O)CC1 | inactive |
| COc1cc2nc(N3CCN(C(=O)c4ccco4)CC3)nc(N)c2cc1OC | 14.9 µM (active) |
| Cc1cnc(C(=O)NCCc2ccc(S(=O)(=O)NC(=O)NC3CCCCC3)cc2)cn1 | inactive |
| O=C(Nc1ccc([N+](=O)[O-])cc1Cl)c1cc(Cl)ccc1O | inactive |
